Laboratory results taken from PubChem BioAssay AID1628 (Sanford-Burnham Center for Chemical Genomics, 2009).
Hit rate of the full screen: of about 190,000 compounds, about 930 (0.49%) were called active.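 How the source made its calls: active means z-score of insulin promoter reporter brightness in nuclei below -3 at 5 µM, with at least 500 cells counted; inconclusive means wells with under 500 cells, flagged as toxic or sparse; inactive means the rest.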 The list shows a part of the results. Results with a measured potency or affinity are listed apart.

assay: decrease of insulin promoter-GFP reporter – imaging, high-content screening, mouse beta cells (AID 1628); details: MIN6 insulin promoter GFP reporter, at 5 µM, stronger effect = lower value

z-score, inactive:
O=C(Nc1nnc(-c2ccccc2)o1)Nc1ccccc1Cl 3.77, CN1/C(=C\C=C2/SC(=S)NC2=O)C(C)(C)c2ccccc21 13.4, CCN(CC)CCN1C(=O)c2oc3ccccc3c(=O)c2C1c1ccccc1 (centres undefined) 3.66, Cc1cc2nc3c(=O)n(Cc4ccccc4)c(=O)[nH]c3nc2cc1N 12.1, Cc1ccc(-n2c(Cc3cccs3)nnc2SCC(=O)OC(C)C)cc1 3.05, COC(=O)CSc1nc2ccccn2c(=O)c1C=O 4.58, O=c1ccnc(Nc2ccc3c(c2)OCCO3)[nH]1 3.66, CC(C)(C)NC(=O)CSc1n[nH]c(=O)n1-c1ccccc1 2.5, CCOC(=O)CC1C(=O)NCCN1c1nc2ccc(C)cn2c(=O)c1/C=C1\SC(=S)N(C(C)CC)C1=O (centres undefined) 15.3, Cn1cc(/C=C2\SC(=S)N(NC(=O)c3cccc(Cl)c3)C2=O)c2ccccc21 7.3, CC1=C(C(=O)Nc2ccc(F)cc2)C(c2ccncc2)C2=C(CCCC2=O)N1 (centres undefined) 1.21, Cc1ccc(/C=[N+](\[O-])c2ccc(N(C)C)cc2)c2nsnc12 4.9, CC(=O)Nc1ccc(NC(=O)C(=O)c2cn(CC(=O)N3CCCCC3)c3ccccc23)cc1 2.61, CC(=O)Oc1ccc2c(c1)Oc1cc(OC(C)=O)ccc1C21OC(=O)c2ccccc21 15.3, CCS(=O)(=O)c1ccc2oc(SCC(=O)NC3CCCC(C)C3C)nc2c1 (centres undefined) 4.28, Cc1nc2ccccn2c1P(=O)(N1CCCCC1)N1CCCCC1 0.76, Cc1cc(C)cc(NC(=O)/C=C/c2ccc([N+](=O)[O-])s2)c1 5.99, N#C/C(C(=O)c1ccccc1)=C1/SC=C(N)N1c1ccccc1 5.96, O=C1/C(=C/c2ccc(N3CCCC3)cc2)NC(=S)N1C1CC1 12.6, CC(NC(=O)/C(C#N)=C1\N=C(NC(=O)c2cccs2)c2ccccc21)c1ccccc1 (centres undefined) 3.96, N#Cc1cccc(NC(=O)CSc2ccc3c4c(cccc24)C(=O)c2ccccc2-3)c1 4.94, Cc1ccc(Nc2nc3c([nH]2)c(=O)n(C)c(=O)n3C)cc1 3.32, CCN(CC)c1ccc2cc(S(=O)(=O)c3ccc(Cl)cc3)c(=O)oc2c1 6.96, N#C/C(=C\c1ccc(N2CCOCC2)o1)c1nc2ccccc2[nH]1 8.22, CN(C)CCOCCOc1ccccc1-c1ccccc1 4.97, CN(C)c1nc(N)nc(/C(C#N)=C/C2CC3C=CC2C3)n1 (centres undefined) 3.05, c1ccc(-c2ccc(-c3nccc4ccccc34)[nH]2)cc1 4.38, NC(=O)c1cc2ccc(O)cc2oc1=NCc1ccccc1 6.96, CCCc1cc(-n2ccnc2)n2c(nc3ccccc32)c1C#N 5.52, Nc1ccc2c(c1)Cc1cc([N+](=O)[O-])ccc1-2 7.76, C=CCn1c(=NC(=O)c2cc(-c3cccs3)nc3ccccc23)sc2cc(S(N)(=O)=O)ccc21 8.96, O=C(NCc1ccc(F)cc1)C1CCCN(S(=O)(=O)c2cccnc2)C1 (centres undefined) 3.46, CC(C)(O)C(O)COc1c2ccoc2cc2oc(=O)ccc12 (centres undefined) -0.51, COc1cc(N2CCCC2)c(OC)cc1/C=C(/C#N)c1cccc(Br)c1 15.4, CCn1ncc(Br)c1C(=O)Nc1sc2c(c1C(N)=O)CCC2 3.46, Cc1cc(-c2cccs2)c2c(N)c(C(=O)c3ccc4c(c3)OCO4)sc2n1 4.7, CC(=O)Nc1sc(/C(C#N)=C\c2cccc(Cl)c2)nc1-c1ccc(C)cc1 15.6, O=C(O)c1cc(-c2ccc(/C=C3/SC(=S)N(Cc4ccccc4)C3=O)o2)ccc1Cl 4.28, CC(=O)OCC(=O)c1c[nH]c2ccccc12 0.26, Cc1cc(N2C(=O)c3ccccc3C2=O)n(C)n1 3.77, O=Cc1sc(Nc2ccccc2)nc1Cl 3.66, Cc1ccc(CNc2ccc3c(c2)OCO3)c(C)c1 3.69, Nc1c(C(=O)C2CC2)sc2nc(-c3ccccc3)cc(C(F)(F)F)c12 11.2, CCCN1C=CC(=C/C=C(\C#N)C(=O)OCC)C=C1 3.98, O=C(CSc1ncn[nH]1)NCc1ccccc1 5.42, CCCN1C(=O)S/C(=C\c2ccc(N3CCOCC3)o2)C1=O 9.56, COc1ccc(C2C3=C(CCCC3=O)Nc3ccc4ncccc4c32)cc1OC (centres undefined) 2.27, CCCCSc1cc(C)nc2ncnn12 0.8, COc1cccc(-n2nnc3c(=O)n(CC(=O)OCc4ccccc4)cnc32)c1 1.01, CCOC(=O)N1CCN(C(=O)CSc2ccc3nnc(CCNC(=O)c4ccc(OC)cc4)n3n2)CC1 3.73, CCOC(=O)C1=C(C)NC(=O)NC1c1ccc(N2CCC(c3ccccc3)=N2)cc1 (centres undefined) 4.29, O=C(NCc1ccccn1)C(=O)NCC(c1ccco1)N1CCN(c2ccc(F)cc2)CC1 (centres undefined) 1.32, CCCCN1C(=O)/C(=C/C=C2\N(C)c3ccccc3C2(C)C)SC1=S 10.9, O=[N+]([O-])c1ccc(N(c2ccccc2)c2ccccc2)cc1 3.11, CN(C)C(=O)C12CCC(C)(c3nc4ccccc4nc31)C2(C)C (centres undefined) 3.42, CCOC(=O)N1CCN(C(=O)NC2CCCCC2)CC1 3.74, COc1cc2c(cc1NC(=O)CN1CCN(S(=O)(=O)c3ccccc3F)CC1)oc1ccccc12 3.63, CCOc1cc2[nH]c(=S)n(CCCN(CC)CC)c(=O)c2cc1OCC 0.51, COCCSc1nnc(NC(=O)c2ccc([N+](=O)[O-])cc2)s1 0.48, c1ccc(-n2ncc3c(N4CCN(c5ccccn5)CC4)nc(N4CCCCCC4)nc32)cc1 4.11, C=CCNC(=S)NNC(=O)c1ccc(OCCCC)cc1 0.58, COC(=O)c1ccccc1NC(=S)N1CCC(N2CCCCC2)CC1 1.65, Cc1ccc(-n2c(C)nc3oc4ccccc4c(=O)c3c2=O)cc1 3.88, O=[N+]([O-])c1ccc(N/N=C/c2ccc[nH]2)cc1 12.9, CCn1nnc2sc3c(c2c1=O)CCC(C)C3 (centres undefined) 3.59, COc1ccc(/C=C(\C#N)C(=O)OCC(=O)Nc2c(C)cccc2C(C)C)cc1 3.36, O=c1c2ccccc2c(C=Nc2ccccc2O)c(O)n1-c1nccs1 4.35, CCOc1cc(C(=O)OCC(=O)NC(C)c2ccccc2)ccc1OCC(=O)N1CCOCC1 (centres undefined) 2.57, O=c1[nH]c2ccc(NS(=O)(=O)c3ccc([N+](=O)[O-])cc3)cc2[nH]1 2.55, COc1ccc(NC(=O)CSc2nnnn2C)c([N+](=O)[O-])c1 0.83, CC1CN(C(=O)CCn2c(=O)oc3ccccc32)CC(C)O1 (centres undefined) 8.04, Cc1ccc(NS(=O)(=O)c2cc(C(=O)O)ccc2Cl)c(C)c1 1.63, COc1ccc(-n2c(SCC(N)=O)nnc2-c2cccnc2)cc1 0.75

z-score, active:
COc1ccc(N(CC(=O)Nc2ccccc2C(=O)NCC(C)C)S(C)(=O)=O)cc1 -3.31, COc1cc(NC(=O)c2ccccc2)c(OC)cc1NC(=O)CN1CCOCC1 -3.01, Cc1cc(-c2ccccc2)cc(-c2ccccc2)[n+]1C -5.05, C/C(=N\NC(=O)C1CCCN(S(=O)(=O)c2ccccc2)C1)c1ccccn1 (centres undefined) -3.38, CCOC(=O)CCNC(=O)CNC(=O)OCc1ccccc1 -4.19, COc1ccc(Cl)cc1NC(=O)CN1CCC(n2nnc3cc(C)ccc32)CC1 -4.05, CCOC(=O)c1cc(C#N)c(SCC(=O)c2cc(C#N)c(SC)nc2C)nc1C -4.9, Cc1cc(C(=O)COc2ccc(-c3nnco3)cc2)c(C)n1Cc1ccccc1 -4.66, Cc1cccc(OCCCCCn2ccnc2)c1C -4.58, CCn1c(C)[n+](CC)c2ccc(S(=O)(=O)N(C)C)cc21 -3.4, Clc1ccccc1CN(Cc1ccccc1)C(c1cccs1)c1nnnn1C1CCCC1 (centres undefined) -6.23, O=C(c1ccco1)N1CCN(C(=O)c2cc3sccc3n2Cc2ccccc2)CC1 -3.22, CCn1ncc(C2=NOC(C(=O)Nc3cccc(C(C)=O)c3)C2)c1C (centres undefined) -3, CCn1c(=NC(=O)c2ccc(S(=O)(=O)N(C)C)cc2)sc2cccc(OC)c21 -5.14, COc1ccccc1NC(=O)c1c(NC(=O)c2ccco2)sc2c1CCC2 -3.67, O=C(CCl)N(c1ccccc1)C1CCCCC1 -5.83, CCCCn1nc2cc(C(=O)N(CC)c3ccc(OC)cc3)ccc2c1OCC -3.8, Fc1ccc(NCc2nnc(SCc3nnc(-c4ccccc4)o3)n2Cc2ccccc2)cc1 -4.77, CCOc1ccc(N2CC(C(=O)NCc3ccc(F)cc3)CC2=O)cc1 (centres undefined) -5.37, Nc1c(C(=O)NCCc2ccccc2)sc2nc(N3CCOCC3)c3c(c12)CCCC3 -3.11, N=c1c2c(n(Cc3ccc(F)cc3)c3c1CCC3)CCC2 -5.9, CCc1cc2c(N3CCN(c4nnc(CC)s4)CC3)ncnc2s1 -5.09, Nc1nonc1C(=O)NCCNCc1ccccc1OCc1ccccc1F -3.51, COC(=O)c1[nH]c2ccc(C)cc2c1NC(=O)CCN1CCN(Cc2ccc3c(c2)OCO3)CC1 -3.87, CCOC(=O)c1ccccc1NC(=O)c1ccc2c(=O)n3c(nc2c1)CCCCC3 -3.69, CNC(=O)c1ccc(-c2sc3nc(N4CCOCC4)c4c(c3c2N)CCCC4)o1 -3.66
